High-throughput results deposited in PubChem by National Center for Advancing Translational Sciences (NCATS).
The list is not random: actives were taken first. Their share in the collection is about 0.88%.
TRHR agonist – TRH receptor (human) agonism; AID 493084; 0.18% of 360,000 active; TRHR cells, calcium flux fluo-8, FDSS agonist mode; activation, % at 2 µM; P34981; in the data active = activation above about 30%; also: 0% is about no effect
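Read-out: compound-evoked intracellular calcium rise in TRHR cells, fluo-8 dye, kinetic FDSS fluorescence at 1 s/cycle following a 10-cycle baseline. Cells cultured overnight before dye loading (30 min–1.5 h, RT).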
Epigenetic reg – derepresses silenced GFP reporter in murine cells. 0.2% of 280,000 active. Potency, µM (doses to about 53.9 µM), for inactives: at the highest dose GFP activation, actives largely listed as activators. murine LDR cells, GFP reporter derepression, 30 h; also: potency is read from the fitted curve at half-maximal effect; % of control where 0% means no effect; nearly all actives have a fitted effect of over 60% in size
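GFP-positive cell count by laser-scanning cytometry (objects 20–120 um) after 30 h, 37 C compound exposure of murine LDR cells; reporter is CMV-GFP integrated at a silenced locus, inducible by HDAC or DNMT inhibitors.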
MBNL1-CUG inh – MBNL1-poly(CUG) RNA binding inhibition | Q9NR56 | Potency, µM (highest dose often 57.5 µM), for inactives: at the top dose activity change, negative = inhibition, usual class: inhibitors | TR-FRET MBNL1-His/biotin-(CUG)12 binding, 665/545 ratio | 0.036% of 280,000 active; active = well fitted inhibition curve with a large enough effect in the signal ratio, with a control signal flat, not every such curve was filed as active; inconclusive = small, poorly fitted or top-dose-only effect, or effect the other way, or a change in a side signal; inactive = no such curve, though single readings can be large or run the other way; the % refers to the signal ratio; also: potency is read from the fitted curve at half-maximal effect; % is scaled to controls: 0 for no effect and ±100 for the full control effect
Target sequence (Q9NR56 whole entry, looked up): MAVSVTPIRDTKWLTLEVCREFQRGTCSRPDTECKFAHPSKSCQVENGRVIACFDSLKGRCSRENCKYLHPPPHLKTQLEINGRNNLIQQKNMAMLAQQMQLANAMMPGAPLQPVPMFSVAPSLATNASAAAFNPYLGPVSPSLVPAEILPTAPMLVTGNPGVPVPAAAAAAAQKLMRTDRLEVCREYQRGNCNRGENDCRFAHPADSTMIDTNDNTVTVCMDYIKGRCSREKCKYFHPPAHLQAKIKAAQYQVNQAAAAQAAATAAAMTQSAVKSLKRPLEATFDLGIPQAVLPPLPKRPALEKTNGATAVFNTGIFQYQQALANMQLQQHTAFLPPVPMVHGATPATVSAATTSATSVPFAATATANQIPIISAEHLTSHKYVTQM
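Compounds (final 92 nM to 58 uM) are added to His-tagged MBNL1 and biotin-(CUG)12, then terbium anti-His antibody and streptavidin-XL665 (5 nM final). After 60 min at room temperature, the 665/545 nm ratio is read.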
CBFb-RUNX1 inh – inhibitors of human CBF-beta and RUNX1 interaction; Q01196+Q13951; AlphaScreen CBFb-His/RUNX1-biotin binding, biochemical; Potency, µM (highest dose often 59.8 µM), for inactives: top-dose activity, negative = inhibition, usual class: inhibitors; 230,000 tested, under 10 active; AID 1477; also: % of control where 0% means no effect
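Read-out: AlphaScreen. Format: His-CBF-beta with biotinylated RUNX1 (30 nM each) preincubated 20 min, compound 15 min, Ni-chelate plus streptavidin beads 90 min; room temperature throughout.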
TRHR enhancer – TRH receptor (human) allosteric enhancement; 0.66% of 360,000 active; TRHR cells, fluo-8 calcium fluorescence, EC20 TRH enhancement; P34981; enhancement, % at 2 µM; in the data active = enhancement above about 30%; also: 0% is about no effect
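TRHR-expressing cells loaded with fluo-8 calcium dye were read kinetically (ex 480/em 530) during compound addition, then stimulated with an EC20 of TRH (10 nM final). Enhancement of the Gq-mediated intracellular calcium response was scored.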
IL-2 act – IL-2 activation; IL-2 activation reporter assay, cell-based qHTS; stimulated with anti-CD3/CD4/CD28 beads; in transgenic mouse T cells; 0.065% of 360,000 active; activation, % (series mostly up to about 46 µM); in the data active = activation above about 50%; inconclusive = mostly about 30% to 49%; also: 0% is about no effect
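Screening format: compound pinned onto unstimulated transgenic mouse T cells, 60 min incubation, then anti-CD3/anti-CD4/anti-CD28 bead stimulation for 18 hours at 37 degrees C, followed by EGFP and DsRed detection.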
* = called active by the depositor. Unless noted, calls follow the shape of the dose curve; as a rule, active = well fitted curve in the direction sought with a large enough effect; inconclusive = small, poorly fitted or top-dose-only effect, or another doubt; inactive = no such curve, though single readings can be large; an effect the other way counts as inactive or inconclusive.

What do the screens show for `O=[N+]([O-])c1cc(-c2nc(-c3cccnc3)no2)ccc1NCc1ccccc1`?
TRHR agonist: 1; Epigenetic reg: -5%; TRHR enhancer: -3

How did Cc1ccc(C(=O)NC2CCC(C)CC2)s1 (stereo unspecified) do in these assays?
TRHR agonist: 0; TRHR enhancer: -7; IL-2 act: 1

Results for CCOc1ccc(NC(=O)CCC(=O)NNS(=O)(=O)c2ccccc2[N+](=O)[O-])cc1 ?
TRHR agonist: 102*; Epigenetic reg: 6%; MBNL1-CUG inh: inconclusive; CBFb-RUNX1 inh: 4%; TRHR enhancer: 4; IL-2 act: 0

How did N#C/C(=C\c1cccnc1)c1nc2c(s1)CCCC2 do in these assays?
TRHR agonist: 2; Epigenetic reg: 0%; MBNL1-CUG inh: inconclusive; CBFb-RUNX1 inh: 8%; TRHR enhancer: 1; IL-2 act: 1

What do the screens show for `Cc1cc(C)cc(NC(=O)Nn2cnnc2)c1`?
TRHR agonist: 0; MBNL1-CUG inh: inconclusive; TRHR enhancer: 5; IL-2 act: -1

How did CC(C)(C)NC(=S)N/N=C\c1ccc(-c2ccc([N+](=O)[O-])cc2)o1 do in these assays?
TRHR agonist: 9; Epigenetic reg: 13µM*; MBNL1-CUG inh: inconclusive; CBFb-RUNX1 inh: 3%; TRHR enhancer: 0; IL-2 act: 4

How did COC(=O)c1[nH]c2ccc(Cl)cc2c1NC(=O)CN1CCc2cc(OC)c(OC)cc2C1 do in these assays?
TRHR agonist: 0; Epigenetic reg: 0%; MBNL1-CUG inh: 3%; CBFb-RUNX1 inh: 4%; TRHR enhancer: -8; IL-2 act: 0

How did Cc1oc2ncn(CC(C)C)c(=O)c2c1C(=O)Nc1cc(F)ccc1F do in these assays?
TRHR agonist: 1; Epigenetic reg: 1%; TRHR enhancer: 7

How did CN(Cc1ccccc1)C(=S)NC(=O)c1cccs1 do in these assays?
TRHR agonist: 0; MBNL1-CUG inh: -3%; TRHR enhancer: 44*; IL-2 act: -3

How did O=c1c[n+]([O-])c2ccccc2n1OCc1c(F)cccc1F do in these assays?
TRHR agonist: 2; Epigenetic reg: 13µM*; MBNL1-CUG inh: inconclusive; CBFb-RUNX1 inh: -7%; TRHR enhancer: -7; IL-2 act: 0

How did C/C(=N\Nc1ncnc2sc(C)c(C)c12)c1ccccn1 do in these assays?
TRHR agonist: 55*; MBNL1-CUG inh: 6%; TRHR enhancer: 15; IL-2 act: 122*

Results for Cc1cc2ccccc2n1-c1ccc(C(=O)N2CCCCC2)s1 ?
TRHR agonist: 0; Epigenetic reg: 0%; TRHR enhancer: -7

What do the screens show for `COC(=O)N/N=C(\C)c1ccc(-n2ccnc2)cc1`?
TRHR agonist: 0; Epigenetic reg: 1%; CBFb-RUNX1 inh: 15%; TRHR enhancer: 41*; IL-2 act: 6

How did CC(=O)OCC(NC(=O)C(C)NC(=O)OC(C)(C)C)C1OC(n2cc(F)c(=O)[nH]c2=O)C(OC(C)=O)C1OC(C)=O (stereo unspecified) do in these assays?
CBFb-RUNX1 inh: -9%

Results for Cc1ccc(CNC(=O)CSc2nc3n[nH]c(C)c3c(=N)n2-c2ccccc2Cl)cc1 ?
TRHR agonist: 0; Epigenetic reg: 4%; TRHR enhancer: -2

How did C#CCOCCOCCOCCNc1nc(N2CCN(C(=O)[C@H](CCCCN)n3cc([C@@H](N)C(C)CC)nn3)CC2)nc(N2CCN(C(=O)[C@H](CCCCN)n3cc([C@@H](N)CO)nn3)CC2)n1 (stereo partly specified) do in these assays?
TRHR agonist: 0; Epigenetic reg: -2%; MBNL1-CUG inh: inconclusive; CBFb-RUNX1 inh: 11%; TRHR enhancer: 37*

Results for N=c1n(N)c2ccccc2n1CC(=O)c1ccc(Br)cc1 ?
TRHR agonist: -1; MBNL1-CUG inh: 5%; TRHR enhancer: 33*; IL-2 act: 0

Results for Cc1ccc(-n2nc(C)c(NC(=O)CCl)c2C)cc1 ?
TRHR agonist: -1; Epigenetic reg: 2%; MBNL1-CUG inh: 1%; CBFb-RUNX1 inh: 1%; TRHR enhancer: -3; IL-2 act: 3

What do the screens show for `COc1cc(N2CCCC2)c(OC)cc1/C=c1/sc2nc3ccccc3n2c1=O`?
TRHR agonist: 18; Epigenetic reg: 2.8µM*; MBNL1-CUG inh: -1%; CBFb-RUNX1 inh: -4%; TRHR enhancer: -7

What do the screens show for `CC(CCn1cccn1)NC(=O)c1cc(COc2ccc(F)cc2F)on1` (stereo unspecified)?
TRHR agonist: 0; Epigenetic reg: 1%; MBNL1-CUG inh: -1%; CBFb-RUNX1 inh: -2%; TRHR enhancer: 35*; IL-2 act: 0

How did O=[N+]([O-])c1ccc(Oc2cccc3cccnc23)c([N+](=O)[O-])c1 do in these assays?
TRHR agonist: 7; Epigenetic reg: 13µM*; MBNL1-CUG inh: inconclusive; CBFb-RUNX1 inh: 0%; TRHR enhancer: -4; IL-2 act: 0

How did Cc1ccc(NC(=O)CS(=O)CC(=O)N2CCN(C3CCCC3)CC2)cc1 (stereo unspecified) do in these assays?
TRHR agonist: 0; MBNL1-CUG inh: -3%; TRHR enhancer: -16; IL-2 act: -2

What do the screens show for `CC(C)n1c(O)c(N=NC(=O)CNC(=O)Cc2ccc(Cl)cc2)c2ccccc21`?
TRHR agonist: 0; MBNL1-CUG inh: inconclusive; TRHR enhancer: -2; IL-2 act: -3

Results for Cc1cccc(-c2nc(CN3CCN(Cc4cccc(F)c4)CC3)c(C)o2)c1 ?
TRHR agonist: 0; MBNL1-CUG inh: 5%; TRHR enhancer: 31*; IL-2 act: 0

How did COc1cc2c3nnc(-c4ccc(F)cc4)c-3cn(Cc3ccc(C)cc3)c2cc1OC do in these assays?
TRHR agonist: -1; Epigenetic reg: 6.3µM*; MBNL1-CUG inh: -13%; CBFb-RUNX1 inh: 17%; TRHR enhancer: 9; IL-2 act: 349*

Results for CSc1nsc(/C=C/Nc2ccc(F)cc2F)c1C#N ?
TRHR agonist: 1; Epigenetic reg: 4µM*; MBNL1-CUG inh: 60%; CBFb-RUNX1 inh: -11%; TRHR enhancer: 1; IL-2 act: 1

How did O=C(CN1CCN(S(=O)(=O)c2ccc(Cl)cc2)CC1)Nc1ccc2c(c1)CCC2 do in these assays?
TRHR agonist: 0; Epigenetic reg: -2%; MBNL1-CUG inh: -21%; CBFb-RUNX1 inh: 8%; TRHR enhancer: -1; IL-2 act: -5

What do the screens show for `CCc1cc2c(cc3c(=O)n(CC(=O)NC4CCCCC4)ncn32)s1`?
TRHR agonist: 0; Epigenetic reg: 0%; TRHR enhancer: 44*

How did O=C(Cn1c(SCCOc2ccccc2Cl)nc2ccccc21)N1CCOCC1 do in these assays?
TRHR agonist: 0; Epigenetic reg: -4%; TRHR enhancer: -3
